Compound activity (PubChem BioAssay)
The list is not random: actives were taken first. Their share in the collection is about 4.2%.
Hsp70 activator = transcriptional activators of Hsp70 | HeLa Hsp70 promoter luciferase reporter, luminescence; scaled: vehicle 0, proteasome-inhibitor control 100% | activation, % at 10 µM | 0.04% of 200,000 active;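 active = activation above the mean across all tested compounds plus 3 SD, cutoff set per campaign, cut at about 5.5% in these data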;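 note: 100% = MG132 at 30 µM as the positive control and 0% = DMSO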
S1P4 agonist = activates the human S1P4 receptor | O95977 | 0.35% of 220,000 active | AID 1509 | activation, % at 4.98 µM | S1P4-expressing cell line, agonist reporter assay; in the data active = activation above about 11%;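 note: 0% = DMSO vehicle and 100% = reference agonist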
S1P4 antag = human S1P4 receptor antagonism | O95977 | inhibition, % at 4.98 µM | S1P4-expressing cells, antagonist mode, reporter read-out | 0.26% of 220,000 active | AID 1510; in the data active = inhibition above about 29%;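 note: 0% = wells stimulated with agonist and 100% = vehicle wells without agonist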
CHOP inhibitor = CHOP inhibition in unfolded protein response; CHO-K1 CHOP-promoter luciferase, tunicamycin-induced, 15-18 h; inhibition, % at 10 µM; 3.8% of 220,000 active; AID 2732;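 active = compounds that reduced the stress-induced luciferase reporter signal by more than about 70% of percent inhibition, limit read from the data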;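 note: 0% = tunicamycin plus vehicle and 100% = wells without tunicamycin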
S1P4 ag conf = human S1P4 agonism, confirmation; S1P4 agonist cell-based reporter assay; 7% of 740 active; activation, % at 4.98 µM; shares compounds with S1P4 agonist; in the data active = activation above about 12%;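 note: 0% = vehicle and 100% = full reference agonist response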
S1P1 agonist = human S1P1 agonism as S1P4 agonist counter-screen; shares compounds with S1P4 agonist; S1P1 agonist cell-based assay, activation; activation, % at 4.98 µM; 4% of 740 active; AID 1563; in the data active = activation above about 21%;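 note: 0% = vehicle wells and 100% = reference agonist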
Target sequence (P21453 whole entry, looked up): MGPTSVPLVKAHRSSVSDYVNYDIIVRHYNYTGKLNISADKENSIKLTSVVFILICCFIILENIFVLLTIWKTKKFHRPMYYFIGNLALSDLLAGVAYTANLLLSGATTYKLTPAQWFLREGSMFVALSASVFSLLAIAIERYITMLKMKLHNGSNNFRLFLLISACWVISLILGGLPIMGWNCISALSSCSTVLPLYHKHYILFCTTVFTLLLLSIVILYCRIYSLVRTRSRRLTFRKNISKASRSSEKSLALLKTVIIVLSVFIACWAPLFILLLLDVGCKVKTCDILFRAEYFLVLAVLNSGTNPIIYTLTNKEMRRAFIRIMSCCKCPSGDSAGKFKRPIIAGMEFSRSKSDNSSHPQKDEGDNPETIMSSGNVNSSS
Starred values were filed as active, the others as inactive; / = no result shown.

SMILES | Hsp70 activator | S1P4 agonist | S1P4 antag | CHOP inhibitor | S1P4 ag conf | S1P1 agonist
Cc1cc(C(=O)OCC(=O)NCc2ccco2)c(C)n1-c1ccc(F)cc1 | 0 | -1 | -6 | / | / | /
COc1ccc(NC(=O)Cn2c(=O)n(-c3ccccc3)c(=O)c3oc4ccccc4c32)c(OC)c1 | 0 | -1 | 9 | -6 | / | /
CC(=O)Nc1ccc(NC(=O)c2oc3cc(C)c(C)cc3c2C)cc1 | 0 | 12* | -9 | 22 | -2 | -1
O=C(Nc1ccccc1C(=O)NC(Cc1c[nH]c2ccccc12)C(=O)O)c1ccccc1 (stereo unspecified) | / | 11* | 0 | 6 | -1 | -1
COc1ccc(CCNC(=O)Nc2ccccc2[N+](=O)[O-])cc1 | 0 | 21* | 1 | -30 | -3 | -1
CCN1CCN(C(=S)c2ccc(Br)cc2)CC1 | 0 | -1 | -6 | 1 | / | /
Cc1cccc(-n2c(=O)c(C#N)cc3c(=O)n4ccccc4nc32)c1 | 0 | 14* | -12 | 7 | 17* | 22*
Nc1nc(NC(=O)c2ccccc2)nn1-c1ccccc1 | 0 | 1 | -2 | -12 | / | /
Cc1ccc(/C=C/C(=O)O)cc1S(=O)(=O)N(CCO)CCO | 0 | 37* | 17 | 7 | -1 | -8
CC(C)n1cc(CN2CCN(CCc3ccccc3)C(CCO)C2)cn1 (stereo unspecified) | 0 | 14* | 1 | 8 | -2 | -4
CCN1CCN(c2cc(C)c3cc(NC(=O)c4cccs4)ccc3n2)CC1 | / | 56* | 11 | -24 | -3 | -8
CCC(C)NC(=O)c1cnc2n(c1=O)CCS2 (stereo unspecified) | 0 | 25* | -6 | -7 | -2 | 4
COc1ccc(SCC(=O)Nc2ccccc2Cl)cc1 | 0 | 114* | -4 | -12 | -1 | -5
COc1ccccc1C(=O)Nc1nc2cc3c(cc2s1)OCO3 | / | 27* | 11 | -50 | -1 | 8
O=C(NCc1ccccc1)c1cccc(OCC(=O)N2CCN(C(=O)c3ccco3)CC2)c1 | 0 | -1 | -5 | 22 | / | /
O=S(=O)(Nc1ccc2nc(C(F)(F)F)[nH]c2c1)c1ccccc1 | 0 | 0 | -13 | 4 | / | /
O=C(O)CCC(=O)Nc1ccccc1C(=O)N1CCN(c2ccc(Cl)cc2)CC1 | 0 | 122* | 6 | 42 | -2 | 0
O=C(CN1CCC(Cc2ccccc2)CC1)Nc1ccc2c(c1)OCCO2 | 0 | 413* | -5 | -20 | -2 | -9
O=c1cc(N2CCCCC2)nc2n1CCCS2 | 0 | 25* | -8 | 24 | -3 | -2
Clc1ccc2c(Cl)c(-c3nnc(-c4ccccc4)o3)sc2c1 | 2 | 2 | -12 | / | / | /
CCC1OC23CCCCC2C(C#N)(C(=N)O3)C1(C#N)C#N (stereo unspecified) | 0 | 2 | -6 | 10 | / | /
Cc1ccccc1OCC(=O)Nc1nc2ccccc2[nH]1 | 0 | 21* | 24 | -35 | -1 | 4
O=c1[nH]c(CN2CCN(Cc3ccc4c(c3)OCO4)CC2)nc2ccccc12 | 0 | -1 | -11 | 7 | / | /
COc1cccc(C(C(=O)NC2CCCCC2)N(C(=O)c2ccco2)c2ccc(-n3cnnn3)c(C)c2)c1 (stereo unspecified) | 0 | 0 | -4 | -28 | / | /
COc1ccc(NC(=O)CSc2nc(N)c3cc4c(nc3n2)CCCC4)cc1 | 0 | 11* | -21 | 12 | -2 | -6
SMILES | Hsp70 activator | S1P4 agonist | S1P4 antag | CHOP inhibitor | S1P4 ag conf | S1P1 agonist
CC1=CC(=C2C(=O)c3ccccc3C2=O)C=C(C)N1C | 0 | 1 | -8 | 21 | / | /
COc1ccc(/C=C/C(=O)Nc2nonc2NC(C)=O)cc1 | 0 | 38* | -4 | 13 | -1 | 3
OCCC1CN(Cc2cccn2-c2cccnc2)CCN1CCc1ccccc1 (stereo unspecified) | 0 | -1 | 3 | 2 | / | /
c1ccc(-c2nccc(-c3ccc(-n4cnc5ccccc54)cc3)n2)cc1 | 0 | 83* | -11 | 30 | -1 | 5
O=C(O)CC(NC(=O)C(c1ccccc1)c1ccccc1)c1ccco1 (stereo unspecified) | 0 | -1 | -14 | 25 | / | /
O=[N+]([O-])c1ccc(OCCO)c(P(=O)(c2ccccc2)c2ccccc2)c1 | / | 155* | -2 | -6 | -2 | -3
O=C(NC1CCN(Cc2ccccc2)CC1)c1cccc(S(=O)(=O)Nc2cc(C(F)(F)F)ccc2Cl)c1 | 0 | 25* | -24 | -24 | -2 | -2
COc1ccc(CCNC(=O)/C(=C/c2cccnc2)NC(=O)c2ccccc2)cc1 | 0 | 0 | -21 | -20 | / | /
COC(=O)N/N=C(\CCC(=O)O)c1cccs1 | / | 27* | -15 | 18 | -2 | -6
CCN(/N=C/c1ccc(Cl)cc1)c1cc(=O)n(C)c(=O)[nH]1 | 0 | 3 | -7 | -7 | / | /
C/C(=N\NC(=O)c1ccc(F)cc1)c1ccc(N2CCOCC2)cc1 | 0 | 0 | 2 | 20 | / | /
CCCC(=O)Nc1ccc2nc(SCC(=O)Nc3ccc(N4CCOCC4)c(Cl)c3)sc2c1 | 0 | 0 | 1 | -8 | / | /
COc1ccc(Cn2c(=S)[nH]c3ccccc32)cc1 | 0 | 1 | -7 | 15 | / | /
CC1=CC(C)(C)[N+](C)=CN1c1ccccc1 | 0 | 33* | -8 | 8 | -1 | 4
COc1c(C)cc(Br)cc1C(=O)Nc1cccc(-c2nc3ncccc3o2)c1 | 0 | -1 | -20 | 46 | / | /
COc1ccccc1NC(=O)CCC(=O)Nc1nnc(C(F)(F)F)s1 | 1 | 3 | -18 | 19 | / | /
O=C1NC(=Nc2ccc(Cl)cc2)/C(=C/c2ccco2)S1 | 0 | 1 | -11 | 56 | / | /
COCCn1c(SCCCc2ccccc2)nc2c1c(=O)[nH]c(=O)n2C | 0 | 0 | -6 | -5 | / | /
Cc1ccsc1/C=N\NC(=O)Cn1nnc2ccccc21 | 0 | 28* | -9 | -13 | -2 | -6
COc1ccccc1N1CCN(Cc2cccc(OC)c2OC)CC1 | 0 | 0 | -10 | 15 | / | /
Cc1ccc2oc3nc(C)c(C(=O)O)cc3c(=O)c2c1 | 0 | 2 | -4 | -1 | / | /
Cc1ccc(N=Nc2c(O)c3ccccc3[nH]c2=O)c(S(=O)(=O)N(C)C)c1 | / | 0 | 11 | 3 | / | /
Cc1cccc(C)c1OCC(=O)OC/C(O)=C(\C#N)c1nc2ccccc2[nH]1 | 0 | 1 | -34 | 58 | / | /
Cc1nc(Sc2nnnn2C)c2c3c(sc2n1)CCC3 | 0 | 11* | -8 | -100 | -5 | -17
CCn1c(=O)c2cc(C(=O)N(C)c3ccccc3F)sc2c2ccccc21 | / | 21* | -5 | 2 | -2 | -6
CCNS(=O)(=O)c1cc(OC)ccc1OC | 0 | 16* | -2 | 6 | -1 | 1
CC(NC(=O)NC1CCCCC1)c1ccccc1 (stereo unspecified) | 0 | 1 | -15 | 25 | / | /
COc1ccc(/C(C)=N/N=C(N)N)c(OC)c1 | / | -1 | 3 | 13 | / | /
